Source: the supplement of paper PMC10849652
Of roughly 7,900 targets only a part is listed; those with a hit were picked by preference. About 0.6% of all pairs of compound and target were hits. A number with no mark means an inactive call.

Assays:
Experiment in all cases: log2 fold change, soluble protein after heating vs DMSO (PISA); higher = thermal stabilisation; K562 cells, 10 uM, 30 min; active = over 0.2 and 3.5 SD of the protein, either way, in both replicates (recomputed)
[1] = compound: C1COCCN1CCN2C3=CC=CC=C3N=C2NC(=O)C4=CC(=CC=C4)[N+](=O)[O-] [IRAK-1-4 Inhibitor I]
Method in brief: (§1)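 Aliquots of K562 cells (2×10^6 cells/mL) treated with 10 μM compound for 30 min were heated for 3 min over 48°C-58°C. After pooling and extraction in PBS with 0.5% NP-40 at 4°C, soluble protein from a 21,000xg, 90 min spin was quantified by TMTpro 16plex LC-MS/MS with channel sums equalised. Thermal stability is expressed against control samples, from duplicates, as a log2 fold change.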

[2] = compound: C=CC(=O)N1CCC[C@@H](n2nc(-c3ccc(Oc4ccccc4)cc3)c3c(N)ncnc32)C1 [ibrutinib]
Method in brief: as §1

[3] = compound: CC(=O)c1cnc2ccc(-c3cc(Cl)c(O)c(Cl)c3)nc2c1N[C@H]1CC[C@H](CN(C)C)CC1
Method in brief: as §1

[4] = compound: CC(C)(C)Cn1c(N)nc2ccc(-c3[nH]c(C(C)(C)C)nc3-c3ccc(F)cc3)nc21 [ralimetinib]
Method in brief: as §1

[5] = compound: CC(C)(O)CC(=O)NCCn1ccc2ncnc(Nc3ccc(Oc4cccc(C(F)(F)F)c4)c(Cl)c3)c21
Method in brief: as §1

[6] = compound: CC(C)C1=C2N=C(C=C(N2N=C1)NCC3=CC=CC=C3)NCCCCCCN
Method in brief: as §1

[7] = compound: CC(C)C[C@@H](C=O)NC(=O)[C@H](CC(C)C)NC(=O)[C@H](CC(C)C)NC(=O)OCc1ccccc1
Method in brief: as §1

[8] = compound: CC(C)N(C[C@H]1O[C@@H](n2cnc3c(N)ncnc32)[C@H](O)[C@@H]1O)[C@H]1C[C@@H](CCc2nc3cc(C(C)(C)C)ccc3[nH]2)C1 [pinometostat]
Method in brief: as §1

[9] = compound: CC1=C(C(CC(=O)N1)C2=CC=C(C=C2)C(F)(F)F)C(=O)NC3=C(C=C4C(=C3)C=NN4)F
Method in brief: as §1

[10] = compound: CC1=C(C2=C(C=C1)C(=O)C3=CC=CC=C3N2CCCN)C
Method in brief: as §1

[11] = compound: CC1=C(C=C(C=C1)NC(=O)C2=CC(=CC=C2)C(C)(C)C#N)NC3=CC4=C(C=C3)N=CN(C4=O)C
Method in brief: as §1

[12] = compound: CC1=C(C=C(C=C1)NC(=O)C2=CC(=CC=C2)N(C)C)NC(=O)C3=CC=C(C=C3)O
Method in brief: as §1

[13] = compound: CC1=CC=C(C=C1)SC2=C3C=C(SC3=CN=C2)C(=O)N
Method in brief: as §1

[14] = compound: CC1=NC(=CC=C1)C2=C(N=C(N2)C(C)(C)C)C3=CC4=NC=CN=C4C=C3
Method in brief: as §1

[15] = compound: CCCCN(Cc1ccc(C(=O)NO)cc1)C(=O)Nc1ccccc1 [Nexturastat A]
Method in brief: as §1

[16] = compound: CCCS(=O)(=O)Nc1ccc(F)c(C(=O)c2c[nH]c3ncc(-c4ccc(Cl)cc4)cc23)c1F [vemurafenib]
Method in brief: as §1

[17] = compound: CCCS(=O)(=O)Nc1ccc(F)c(C(=O)c2c[nH]c3ncc(Cl)cc23)c1F
Method in brief: as §1

[18] = compound: CCCc1cc(C)[nH]c(=O)c1CNC(=O)c1cc(-c2ccnc(N3CCN(C)CC3)c2)cc2c1cnn2C(C)C
Method in brief: as §1

[19] = compound: CCN(CC)Cc1ccc2cc(COC(=O)Nc3ccc(C(=O)NO)cc3)ccc2c1 [givinostat]
Method in brief: as §1

[20] = compound: CCN(CCCOc1ccc2c(Nc3cc(CC(=O)Nc4cccc(F)c4)[nH]n3)ncnc2c1)CCOP(=O)(O)O [barasertib]
Method in brief: as §1

Sequence of UniProt Q92851 (Q92851 whole entry, looked up): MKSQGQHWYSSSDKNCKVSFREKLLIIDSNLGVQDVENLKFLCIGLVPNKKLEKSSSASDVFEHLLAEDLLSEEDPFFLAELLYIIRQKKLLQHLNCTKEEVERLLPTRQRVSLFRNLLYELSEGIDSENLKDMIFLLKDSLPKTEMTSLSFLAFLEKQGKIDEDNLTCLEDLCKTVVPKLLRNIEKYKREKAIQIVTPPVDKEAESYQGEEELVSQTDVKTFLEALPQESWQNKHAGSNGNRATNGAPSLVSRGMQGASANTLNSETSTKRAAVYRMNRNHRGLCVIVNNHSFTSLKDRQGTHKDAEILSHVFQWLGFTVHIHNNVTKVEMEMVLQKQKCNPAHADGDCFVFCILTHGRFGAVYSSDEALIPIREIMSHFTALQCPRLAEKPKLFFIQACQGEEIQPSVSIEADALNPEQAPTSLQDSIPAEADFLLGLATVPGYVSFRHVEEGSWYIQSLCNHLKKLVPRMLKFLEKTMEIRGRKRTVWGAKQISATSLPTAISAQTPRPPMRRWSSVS
Sequence of UniProt P42575 (P42575 whole entry, looked up): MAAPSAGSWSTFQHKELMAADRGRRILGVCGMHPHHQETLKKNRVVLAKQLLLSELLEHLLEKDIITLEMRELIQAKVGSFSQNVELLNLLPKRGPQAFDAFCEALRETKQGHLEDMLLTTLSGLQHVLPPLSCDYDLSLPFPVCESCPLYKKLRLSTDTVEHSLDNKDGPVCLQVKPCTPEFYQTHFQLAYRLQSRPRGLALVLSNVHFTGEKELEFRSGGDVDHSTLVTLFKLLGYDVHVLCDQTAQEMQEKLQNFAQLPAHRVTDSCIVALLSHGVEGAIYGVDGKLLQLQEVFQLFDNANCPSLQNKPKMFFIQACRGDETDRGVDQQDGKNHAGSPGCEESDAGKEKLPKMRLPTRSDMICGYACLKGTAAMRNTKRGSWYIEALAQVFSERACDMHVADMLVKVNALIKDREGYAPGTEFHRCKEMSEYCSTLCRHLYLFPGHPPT
Sequence of UniProt Q9Y6H1 (Q9Y6H1 whole entry, looked up): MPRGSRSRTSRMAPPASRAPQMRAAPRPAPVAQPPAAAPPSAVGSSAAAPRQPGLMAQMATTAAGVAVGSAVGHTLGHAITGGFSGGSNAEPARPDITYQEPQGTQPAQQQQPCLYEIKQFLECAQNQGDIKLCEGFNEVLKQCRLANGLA
Sequence of UniProt Q6ZU80 (Q6ZU80 whole entry, looked up): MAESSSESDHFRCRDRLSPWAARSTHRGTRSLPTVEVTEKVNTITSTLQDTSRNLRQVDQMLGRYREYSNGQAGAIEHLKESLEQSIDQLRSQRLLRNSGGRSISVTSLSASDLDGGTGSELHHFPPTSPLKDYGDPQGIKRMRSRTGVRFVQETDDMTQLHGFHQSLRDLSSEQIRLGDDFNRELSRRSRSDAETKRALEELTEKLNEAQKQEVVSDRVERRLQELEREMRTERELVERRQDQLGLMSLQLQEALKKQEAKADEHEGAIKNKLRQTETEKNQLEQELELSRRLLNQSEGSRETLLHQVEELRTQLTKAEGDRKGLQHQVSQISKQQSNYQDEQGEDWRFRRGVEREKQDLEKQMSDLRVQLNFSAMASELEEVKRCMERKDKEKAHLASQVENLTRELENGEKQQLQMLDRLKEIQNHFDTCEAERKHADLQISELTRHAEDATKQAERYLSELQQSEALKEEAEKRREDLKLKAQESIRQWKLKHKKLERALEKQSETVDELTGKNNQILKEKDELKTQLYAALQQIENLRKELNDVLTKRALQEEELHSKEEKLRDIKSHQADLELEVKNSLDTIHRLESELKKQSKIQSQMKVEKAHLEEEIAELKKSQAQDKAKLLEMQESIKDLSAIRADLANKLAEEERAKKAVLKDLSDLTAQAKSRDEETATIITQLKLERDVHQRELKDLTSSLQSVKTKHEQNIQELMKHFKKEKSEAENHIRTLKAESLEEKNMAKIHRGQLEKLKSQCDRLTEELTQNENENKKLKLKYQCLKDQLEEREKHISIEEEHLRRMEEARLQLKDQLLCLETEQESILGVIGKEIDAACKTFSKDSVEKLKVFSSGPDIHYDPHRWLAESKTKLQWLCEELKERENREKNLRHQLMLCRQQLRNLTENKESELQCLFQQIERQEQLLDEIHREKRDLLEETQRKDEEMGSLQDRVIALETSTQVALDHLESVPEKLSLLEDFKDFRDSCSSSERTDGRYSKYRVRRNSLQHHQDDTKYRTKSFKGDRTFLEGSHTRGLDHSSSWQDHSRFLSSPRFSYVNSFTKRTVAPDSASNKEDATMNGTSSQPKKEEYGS
Sequence of UniProt Q9BSQ5 (Q9BSQ5 whole entry, looked up): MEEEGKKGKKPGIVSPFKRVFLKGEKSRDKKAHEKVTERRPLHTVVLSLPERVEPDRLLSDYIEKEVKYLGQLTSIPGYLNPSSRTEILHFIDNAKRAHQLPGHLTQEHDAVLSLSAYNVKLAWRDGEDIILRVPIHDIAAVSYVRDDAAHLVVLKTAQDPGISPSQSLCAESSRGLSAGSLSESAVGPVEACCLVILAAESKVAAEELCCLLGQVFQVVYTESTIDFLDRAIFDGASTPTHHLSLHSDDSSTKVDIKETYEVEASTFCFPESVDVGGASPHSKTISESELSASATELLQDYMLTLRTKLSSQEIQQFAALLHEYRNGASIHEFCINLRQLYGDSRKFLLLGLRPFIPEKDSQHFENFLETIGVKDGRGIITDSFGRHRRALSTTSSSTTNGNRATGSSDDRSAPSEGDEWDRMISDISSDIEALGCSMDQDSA
Sequence of UniProt Q96LT7 (Q96LT7 whole entry, looked up): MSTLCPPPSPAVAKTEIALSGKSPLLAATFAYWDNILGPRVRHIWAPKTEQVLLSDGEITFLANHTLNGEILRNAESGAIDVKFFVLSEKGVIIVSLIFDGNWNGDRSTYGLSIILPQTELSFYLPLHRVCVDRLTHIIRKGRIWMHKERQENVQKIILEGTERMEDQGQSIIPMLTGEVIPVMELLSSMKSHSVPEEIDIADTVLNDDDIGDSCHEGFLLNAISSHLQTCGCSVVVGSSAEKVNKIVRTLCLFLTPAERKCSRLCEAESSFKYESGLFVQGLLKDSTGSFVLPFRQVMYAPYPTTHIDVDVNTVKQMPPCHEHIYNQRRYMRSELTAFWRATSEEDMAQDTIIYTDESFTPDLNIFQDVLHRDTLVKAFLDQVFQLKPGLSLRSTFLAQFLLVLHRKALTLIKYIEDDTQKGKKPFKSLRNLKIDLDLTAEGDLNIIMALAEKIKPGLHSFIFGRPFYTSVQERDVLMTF
Sequence of UniProt O75153 (O75153 whole entry, looked up): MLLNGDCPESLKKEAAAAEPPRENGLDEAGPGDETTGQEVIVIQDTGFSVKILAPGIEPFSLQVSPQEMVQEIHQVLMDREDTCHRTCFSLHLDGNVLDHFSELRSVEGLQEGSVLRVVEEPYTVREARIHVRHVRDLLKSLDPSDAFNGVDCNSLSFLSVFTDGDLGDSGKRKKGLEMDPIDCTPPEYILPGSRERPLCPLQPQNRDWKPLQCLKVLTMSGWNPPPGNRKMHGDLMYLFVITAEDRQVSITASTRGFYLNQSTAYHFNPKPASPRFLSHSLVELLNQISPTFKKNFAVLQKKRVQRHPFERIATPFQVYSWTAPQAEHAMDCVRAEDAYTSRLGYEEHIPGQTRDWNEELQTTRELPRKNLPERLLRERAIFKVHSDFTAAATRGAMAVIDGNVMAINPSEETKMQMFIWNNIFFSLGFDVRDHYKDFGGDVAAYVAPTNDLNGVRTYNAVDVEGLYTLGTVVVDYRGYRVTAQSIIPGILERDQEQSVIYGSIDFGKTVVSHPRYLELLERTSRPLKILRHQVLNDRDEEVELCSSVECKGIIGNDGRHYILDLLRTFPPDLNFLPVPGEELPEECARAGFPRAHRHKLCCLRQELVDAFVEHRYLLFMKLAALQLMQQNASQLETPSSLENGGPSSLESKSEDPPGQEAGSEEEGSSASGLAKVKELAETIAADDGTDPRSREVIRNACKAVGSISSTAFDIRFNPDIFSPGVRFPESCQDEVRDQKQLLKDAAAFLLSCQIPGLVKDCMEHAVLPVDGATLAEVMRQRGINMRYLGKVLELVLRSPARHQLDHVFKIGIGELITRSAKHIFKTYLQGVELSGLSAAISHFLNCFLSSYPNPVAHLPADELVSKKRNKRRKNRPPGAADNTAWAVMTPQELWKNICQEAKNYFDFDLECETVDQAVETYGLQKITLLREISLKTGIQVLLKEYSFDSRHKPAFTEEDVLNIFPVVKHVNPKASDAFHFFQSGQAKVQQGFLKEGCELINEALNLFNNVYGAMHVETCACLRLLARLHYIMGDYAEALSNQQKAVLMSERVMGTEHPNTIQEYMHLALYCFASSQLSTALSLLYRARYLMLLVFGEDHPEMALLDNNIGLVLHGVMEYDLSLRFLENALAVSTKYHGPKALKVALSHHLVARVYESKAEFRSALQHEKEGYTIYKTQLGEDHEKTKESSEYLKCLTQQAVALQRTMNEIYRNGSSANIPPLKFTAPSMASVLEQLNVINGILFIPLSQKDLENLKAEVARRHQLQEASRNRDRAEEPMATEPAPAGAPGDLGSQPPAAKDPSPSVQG
Sequence of UniProt Q8NHZ8 (Q8NHZ8 whole entry, looked up): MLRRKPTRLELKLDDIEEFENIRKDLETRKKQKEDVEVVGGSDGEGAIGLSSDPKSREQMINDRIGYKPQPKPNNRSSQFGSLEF
Sequence of UniProt P24311 (P24311 whole entry, looked up): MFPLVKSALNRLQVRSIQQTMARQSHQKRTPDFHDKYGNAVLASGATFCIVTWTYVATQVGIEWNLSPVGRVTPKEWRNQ
Sequence of UniProt Q9NRR8 (Q9NRR8 whole entry, looked up): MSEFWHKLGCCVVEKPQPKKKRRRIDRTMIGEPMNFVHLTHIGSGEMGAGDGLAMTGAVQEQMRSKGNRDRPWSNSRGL

| Target | log2 fold change [1] | log2 fold change [2] | log2 fold change [3] | log2 fold change [4] | log2 fold change [5] | log2 fold change [6] | log2 fold change [7] | log2 fold change [8] | log2 fold change [9] | log2 fold change [10] | log2 fold change [11] | log2 fold change [12] | log2 fold change [13] | log2 fold change [14] | log2 fold change [15] | log2 fold change [16] | log2 fold change [17] | log2 fold change [18] | log2 fold change [19] | log2 fold change [20] |
| --- | --- | --- | --- | --- | --- | --- | --- | --- | --- | --- | --- | --- | --- | --- | --- | --- | --- | --- | --- | --- |
| CHST11 (UniProt Q9NPF2) | -0.002 | -0.032 | 0.063 | -0.406 | 0.057 | -0.257 | -0.17 | 0.084 | -0.006 | -0.058 | 0.019 | 0.099 | 0.189 | 0.047 | 0.013 | 0.027 | 0.384 (active) | 0.089 | -0.029 | 0.049 |
| CEMIP2 (UniProt Q9UHN6) | 0 | 0.096 | -0.045 | -0.023 | -0.026 | 0.122 | 0.11 | -0.035 | -0.211 | 0.057 | – | 0.043 | 0.592 (active) | 0.033 | 0.02 | -0.045 | -0.1 | -0.168 | -0.052 | -0.012 |
| CDC26 (UniProt Q8NHZ8) | -0.014 | -0.003 | 0.099 | 0.188 | 0.007 | -0.01 | -0.04 | -0.128 | 0.005 | 0.049 | -0.026 | 0.029 | -0.025 | 0.021 | 0.067 | 0.534 (active) | -0.048 | 0.056 | 0.056 | 0.007 |
| CHAF1A (UniProt Q13111) | 0 | -0.143 | -0.118 | 0.056 | 0.067 | -0.066 | 0.08 | -0.028 | -0.042 | – | 0.035 | -0.054 | 0.087 | -0.116 | 0.088 | – | 0.026 | -0.097 | 0.149 | 0.107 |
| CASP2 (UniProt P42575) | 0.017 | 0.027 | 0 | -0.074 | -0.073 | -0.082 | 0.072 | -0.013 | -0.016 | 0.091 | 0.025 | 0.001 | 0.215 | 0.056 | 0.004 | 0.026 | 0.193 | 0.086 | 0.039 | 0.026 |
| C9orf72 (UniProt Q96LT7) | 0.016 | 0.022 | -0.001 | 0.035 | -0.051 | 0.029 | -0.019 | 0.135 | -0.095 | 0.048 | 0.108 | -0.009 | 0.027 | -0.014 | -0.102 | -0.139 | -0.038 | 0.007 | -0.022 | 0.042 |
| CHCHD2 (UniProt Q9Y6H1) | 0.009 | 0.067 | 0.022 | -0.035 | -0.017 | 0.095 | -0.071 | -0.068 | 0.144 | -0.004 | 0.019 | -0.037 | 0.282 | 0.004 | -0.047 | -0.028 | -0.019 | -0.09 | -0.042 | 0.008 |
| CDC42SE1 (UniProt Q9NRR8) | 0.066 | 0.049 | -0.004 | 0.021 | 0.042 | -0.111 | 0.074 | 0.11 | 0.282 | 0.015 | 0.132 | 0.059 | 0.016 | -0.09 | -0.115 | -0.007 | 0.051 | -0.705 | -0.236 | 0.071 |
| CREB3L2 (UniProt Q70SY1) | 0.055 | 0.168 | -0.108 | -0.01 | -0.08 | 0.322 | 0.607 | -0.193 | -0.058 | 0.074 | – | 0.085 | – | -0.23 | 0.706 (active) | -0.036 | – | 0.154 | 0.436 | 0.081 |
| CLCN7 (UniProt P51798) | -0.01 | – | -0.005 | -0.055 | -0.08 | -0.91 (active) | 0 | -0.051 | 0.04 | -0.092 | 0.027 | -0.026 | 0.029 | 0.006 | -0.07 | 0.001 | 0.038 | -0.068 | -0.007 | -0.015 |
| COX7B (UniProt P24311) | 0.045 | 0.074 | 0.034 | – | -0.011 | 0.112 | – | -0.139 | -0.011 | 0.266 | 0.048 | – | 0.045 | 0.094 | -0.056 | -0.148 | 0.136 | -0.188 | -0.013 | -0.025 |
| CLUH (UniProt O75153) | 0.107 | – | 0.467 (active) | 0.028 | -0.048 | -0.179 | -0.009 | 0.045 | -0.094 | 0.095 | -0.017 | -0.08 | -0.002 | -0.072 | -0.022 | 0.047 | -0.03 | 0.049 | 0.016 | 0.033 |
| CRTC1 isoform 2 (UniProt Q6UUV9) | 0.026 | -0.061 | -0.023 | 0.025 | -0.042 | 0.112 | -0.041 | -0.024 | – | 0.072 | -0.001 | 0.195 | -0.086 | 0.073 | 0.24 | -0.035 | 0.051 | – | 0.158 | 0.015 |
| CEP128 (UniProt Q6ZU80) | -0.149 | -0.055 | -0.022 | – | – | – | – | 0.012 | – | 0.1 | -0.043 | – | 0.006 | -0.188 | – | -0.1 | -0.118 | -0.422 | – | 0.098 |
| CCM2 isoform 2 (UniProt Q9BSQ5) | 0.027 | -0.004 | – | 0.04 | 0.027 | -0.085 | 0.009 | 0.056 | – | -0.013 | -0.072 | -0.068 | -0.124 | -0.002 | 0.102 | 0.008 | 0.009 | 0.052 | -0.003 | -0.061 |
| CASP10 isoform 4 (UniProt Q92851) | -0.132 | -0.083 | 0.083 | 0.095 | -0.13 | – | -0.015 | 0.047 | 0.021 | 0.262 | 0.015 | 0.026 | 0.085 | 0 | 0.125 | -0.015 | 0.014 | 0.034 | – | 0.121 |
